# Measured values: the supplement of paper PMC6555819
# Columns and labels:
# Assay in all cases: PBM binding z-score (relative to random genomic background probes); higher = stronger binding; sequences stand for … in GC…GCGATTGACAGCGTAGAATGAAGG
# [1] = system: FXR:RXRa (NR concentration 270 nM, RXRa partner concentration 90 nM)
# Outline: (§1)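 Random background probes are the reference for binding z-scores. These scores derive from regression-normalized fluorescence on custom Agilent 4×180K protein-binding microarrays incubated 1 h with ligand-free nuclear receptor dimers. Binding was detected with antibodies against each partner (one per run).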
# [2] = system: LXRa:RXRa (NR concentration 270 nM, RXRa partner concentration 90 nM)
# Outline: as §1
# [3] = system: LXRa homodimer (NR concentration 270 nM)
# Outline: as §1
# [4] = system: LXRb:RXRa (NR concentration 270 nM, RXRa partner concentration 90 nM)
# Outline: as §1
# [5] = system: LXRb homodimer (NR concentration 270 nM)
# Outline: as §1
# [6] = system: PPARa:RXRa (NR concentration 270 nM, RXRa partner concentration 90 nM)
# Outline: as §1
# [7] = system: PPARg:RXRa (NR concentration 180 nM, RXRa partner concentration 90 nM)
# Outline: as §1
# [8] = system: PPARg:RXRa 270nM:90nM, anti-RXR (NR concentration 270 nM, RXRa partner concentration 90 nM)
# Outline: as §1
# [9] = system: PPARg:RXRa 30nM:10nM, anti-RXR (NR concentration 30 nM, RXRa partner concentration 10 nM)
# Outline: as §1
# [10] = system: PPARg:RXRa 90nM:30nM, anti-RXR (NR concentration 90 nM, RXRa partner concentration 30 nM)
# Outline: as §1
# [11] = system: PPARg:RXRa DBDmut IVT, anti-RXR (DBD mutation: RXRa K156A/R161A, NR concentration 270 nM, RXRa partner concentration 90 nM)
# Outline: as §1
# [12] = system: PPARg:RXRa IVT, anti-PPARg (NR concentration 270 nM, RXRa partner concentration 90 nM)
# Outline: as §1
# [13] = system: PPARg DBDmut:RXRa IVT, anti-PPARg (DBD mutation: PPARg1 K132A/R137A, NR concentration 270 nM, RXRa partner concentration 90 nM)
# Outline: as §1
# [14] = system: PPARg DBDmut IVT, anti-PPARg (DBD mutation: PPARg1 K132A/R137A, NR concentration 270 nM)
# Outline: as §1
# [15] = system: PPARg homodimer (NR concentration 180 nM)
# Outline: as §1
# [16] = system: PXR:RXRa (NR concentration 270 nM, RXRa partner concentration 90 nM)
# Outline: as §1
# [17] = system: PXR homodimer (NR concentration 270 nM)
# Outline: as §1
# [18] = system: RARa:RXR (NR concentration 270 nM, RXRa partner concentration 90 nM)
# Outline: as §1
# [19] = system: RARa homodimer (NR concentration 270 nM)
# Outline: as §1
# [20] = system: RARb:RXRa (NR concentration 270 nM, RXRa partner concentration 90 nM)
# Outline: as §1
Sequence,PBM binding z-score [1],PBM binding z-score [2],PBM binding z-score [3],PBM binding z-score [4],PBM binding z-score [5],PBM binding z-score [6],PBM binding z-score [7],PBM binding z-score [8],PBM binding z-score [9],PBM binding z-score [10],PBM binding z-score [11],PBM binding z-score [12],PBM binding z-score [13],PBM binding z-score [14],PBM binding z-score [15],PBM binding z-score [16],PBM binding z-score [17],PBM binding z-score [18],PBM binding z-score [19],PBM binding z-score [20]
AATACAGGGTCCCTAGGCCAGAGTAGGTACGAAT,-0.341,-0.334,-0.145,-0.634,-0.575,-0.299,0.603,0.00679,0.133,0.0597,-0.243,0.245,-0.698,-1.31,-0.659,-0.49,-0.525,-0.409,0.104,0.138
TCATATAGGTAAATGCTAAGTGAAAGTCCGATCT,1.1,0.928,0.284,0.773,-0.0273,1.17,0.762,2.04,3.9,2.9,4.03,2.11,0.478,0.946,0.521,0.632,0.372,0.974,0.763,0.453
CCTTACGGGTCACTCCAGGTTACAGCATCGGAGT,4.9,7.35,2.06,4.72,0.0209,4.42,3.74,3.8,1.1,2.64,2.73,4.01,0.164,-0.572,1.91,4.66,0.311,3.94,0.566,3.86
TATACAGGGTCAAAGGCCAGCGTACGAATGTCGA,7.47,6.28,2.26,4.8,2.36,6.28,8.39,7.25,5.73,7.51,2.18,4.79,2.29,0.981,3.54,4.34,0.322,6.38,1.26,4.46
TATAGTTGGTCAAAGGTCACACACTCGAAATGCG,5.81,6.08,3.62,5.5,2.11,6.7,11.4,9.75,9.43,10.9,2.28,6.4,1.87,3.69,4.52,6.04,1.29,6.91,2.66,5.04
TCTAGTTGGTCACGGAGGTCACAGACGACGGGTA,3.38,3.46,1.88,3.32,0.321,4.34,3.91,4.32,3.41,3.8,2.62,4.51,0.854,1.64,3.09,4.61,0.763,4.83,1.36,3.96
TCATATAGGTAAGTGCTAGGTGAAAGTCCGATCT,0.366,0.752,0.094,0.207,0.122,0.896,0.556,2.06,3.39,2.49,3.42,2.48,0.55,0.697,0.802,0.193,0.147,0.223,1.04,0.4
GCTAGCAGGCCATCTGGGTCACTCAATGACGGGC,0.0876,-0.178,-0.882,-0.232,-0.896,1.7,1.31,1.36,-0.319,0.57,3,3.48,-0.603,-1.04,0.0368,0.27,-0.407,0.713,-0.51,1.67
TCTCGGAGGACACGAAGGGCAGAGCTTTCCAGAG,0.172,-0.265,-0.59,-0.711,-1.26,-0.128,-0.047,0.753,1.78,1.13,1.13,0.0832,-0.999,-0.906,-0.399,-0.198,-0.159,-0.136,-1.15,1.97
TGAATGAGGTTTTAAGATCAGGGAACGTTGCAAA,-0.288,-0.516,-0.631,-0.358,-0.602,0.0128,-0.186,0.12,0.000594,0.043,-0.427,-0.0166,-0.325,-0.224,0.0827,-0.0619,-0.319,0.152,0.043,-0.198
CGTCAAAGTTCAACTAAGGTAACGCAAAGCACGC,7.01,6.31,4.34,4.15,1.94,5.28,5.24,5.67,2.5,4.74,0.641,2.32,0.717,0.408,3.08,5.42,3.81,4.22,1.83,5.15
TAGCCTAGGTCATGCGGGCCTGTATAGTGTCGGC,3.73,3.24,0.135,1.6,-0.428,3.27,1.91,2.39,0.161,1.45,1.65,2.76,-0.075,-0.309,0.586,1.27,-0.864,2.14,-0.78,3.55
AGAATGATGTTAAGATCAGGGAAACAGAATACAT,-0.488,-0.548,-0.153,-0.269,-0.588,-0.205,0.948,-0.174,0.282,-0.132,-0.786,-0.128,-0.544,0.266,-0.958,-0.441,-0.00916,-0.274,0.423,-0.436
CAAACTAGGTCACGAAAGATCAAAGTCGAATGAC,4.53,5,0.705,3.03,0.541,5.84,9.56,7.69,6.2,7.72,8.91,9.37,5.61,5.17,2.46,2.88,0.236,3.39,1.08,4.37
CTCGAAAGGTCGGTTGATGTGAGTATACGGATAA,1.88,1.52,-0.145,1.45,0.455,2.31,0.418,0.917,0.204,0.223,0.122,0.641,0.802,0.00433,1.37,1.07,0.216,1.41,0.252,2.86
CCTTACGGGTCACTCCAGGTTGTAGCATCGGAGT,4.5,6.32,0.477,3.72,0.0911,4.42,2.92,3.54,0.72,2.5,2.42,3.11,0.374,0.469,1.62,3.85,-0.0202,3.84,0.553,3.65
CCGACTGGGGGAAAGGTTACCATACTCAGTACGA,1.81,2.38,0.42,3.4,3.72,5.42,9.9,9.24,8.87,9.88,2.52,5.31,3.53,3.07,1.86,2.63,0.241,3.24,0.206,2.04
CCTTAAGGGTCAAGGTTATAGCACGGGTGGTACG,7.56,5.38,1.06,4.67,0.683,5.86,5.81,5.97,2.96,4.78,2.34,3.94,0.0433,0.353,2.23,4.37,0.453,5.62,1.31,5.4
ATATGTAGGTTAAGGGTAATTCAGGTTGGTTCGC,1.39,2.14,1.04,1.72,0.767,4.6,8.65,7.77,8.77,8.33,7.67,7.16,1.52,1.87,2.15,1.74,1.44,1.63,2.31,1.69
ATATGTAGGTTAATGGTCATTCAGGTTGGTTCGC,0.826,1.09,0.821,1.24,0.469,4.6,7.74,7.54,6.76,7.88,7.35,7.31,4.17,3.57,2.47,1.23,0.787,0.723,1.49,1.45
TAAGACAGGTGAAGGTAACTCAGGTACGCAGTCG,0.669,1.42,0.116,0.904,1.51,0.916,1.01,1.38,1.67,1.57,0.644,1.64,0.53,0.465,0.394,0.257,0.588,0.526,0.631,1.51
CGAAGTAGGTCAAGGACAGTGAATCTCCGCACGC,3.88,2.75,0.0941,1.82,-0.179,5.28,8.14,6.95,4.62,6.44,8.4,8.73,5.06,1.85,2.14,1.39,-0.253,2.46,0.686,3.95
CGAACTAGGTCATCCATGACAGTGAATACATTGA,3.96,2.2,0.578,2.07,0.325,5.09,7.88,6.33,4.18,5.8,8.18,8.57,4.46,1.2,1.67,1.53,0.0131,2.26,0.371,3.98
CGTCCAAGGTCGTAGGAGGTCAGTGAAGACAGAT,4.38,4.75,1.14,3.33,-0.833,4.12,1.79,2.5,0.257,1.32,0.632,1.67,-0.489,-0.725,2.21,5.77,1.8,4.37,0.332,3.82
GTACCAAGGTGAATAGGTCGTGGATGAGTAGGCG,1.25,1.07,-0.132,0.395,-0.586,2.47,1.85,2.35,0.297,1.3,2.1,2.87,0.27,-0.568,1.84,0.978,-0.029,2.11,0.457,2.09
TAGCCTAGATCATTCAGGGGCCAGTATAGAAAGC,-0.33,-0.505,-0.351,-0.00287,-0.168,0.0623,0.276,0.125,-0.256,-0.407,1.21,1.03,-0.343,0.115,-0.77,-0.495,-0.234,0.0251,-0.596,0.0871
TCATATCGGTAAAAGGTGAAAGTCGGTGTGGTAA,1.65,1.77,0.323,1.52,0.181,4.23,6.69,6.91,6.64,7.74,3,3.46,0.579,1.77,2.19,1.25,0.807,2.24,1.92,1.97
CCAACGAGGGCATGAGTTGATAGCAAATGCCGAT,0.351,0.134,-0.411,-0.153,-0.701,0.994,1.05,0.858,-0.155,0.242,1.66,1.08,-0.303,-0.467,-0.0585,0.213,-0.173,0.447,-0.402,1.69
